Rows were chosen to be rich in hits. Some 21% of all compounds tested hit in one or more screens of this group.
HCMV antiviral: blocks human cytomegalovirus replication; HFF cells, HCMV-luciferase reporter, 72 h; active compounds read low; AID 1259415; 410,000 compounds, 4.5% hits; activity change, negative = inhibition, % at 57.5 µM; in the data active means activity change below about -60%; inconclusive means no clear call, values can overlap the other calls; inactive means above about -39%
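Compounds were evaluated in HFFs infected with an HCMV luciferase reporter virus (MOI 1 PFU/cell). Luciferase in lysates collected 72 h post infection served as the replication measure.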
HCV inhibitor: HCV inhibition; Huh7.5.1 HCVcc-Cre infection, luciferase reporter, 44 h; Potency, µM (series often up to 41.8 µM), most hits filed as inhibitors; 340,000 compounds, 3.4% hits; AID 651820
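1,000 cells/well; 4 h culture; + compound; + HCVcc-Cre (~0.5 moi); 44 h; luciferase substrate, RT 15 min; read 15 sec.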
Pf growth 48h: inhibits P. falciparum growth in the first generation, 48 h. P. falciparum luciferase growth in erythrocytes, 48 h. Potency, µM (highest dose often 28.7 µM), actives largely listed as inhibitors. 310,000 compounds, 5.9% hits. AID 504832
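Luciferase-expressing parasites in RBCs, 2% Hct / 0.1% parasitemia final; RPMI 1640 + 0.5% Albumax; 37 C, 5% CO2, one generation; luminescence read-out, lower signal = inhibition.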
Pf growth 96h: P. falciparum growth inhibition at 96 hours; P. falciparum luciferase reporter growth, 96 h; Potency, µM (top dose mostly 28.7 µM), hits mostly inhibitors; 320,000 compounds, 6.9% hits; AID 504834
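Compounds incubated with erythrocytes infected by luciferase-expressing P. falciparum (2% hematocrit, 0.05% parasitemia final) for 96 hours, 37 C in 5% CO2. Growth inhibition scored as decreased luciferase luminescence.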
CHX counter: counter-screen hit for Shiga toxin inhibitors, cycloheximide; cell reporter, cycloheximide protein synthesis inhibition counterscreen; max response, %; 300,000 compounds, 12% hits; AID 2314; in the data active means max response mostly above about 13%, no sharp cut-off; inactive means mostly below about 14%; further: read at 38.3 µM for the half of the compounds with a filed dose
Shiga inhibitor: Shiga toxin inhibition | Vero cells, Shiga toxin protein synthesis inhibition reporter | inhibition, % at 38.7 µM | 290,000 compounds, 9.2% hits; in the data active means inhibition mostly above about 28%, no sharp cut-off; inactive means mostly below about 43%
A number is an active result; [ ] = remark or other dose. Unless noted, the call rests on the fitted dose curve; in most records, active means well fitted inhibition curve with a large enough effect; inconclusive means small, poorly fitted or top-dose-only effect, or another doubt; inactive means no such curve, though single readings can be large or run the other way.

Screening CN(C)CCNc1oc(-c2ccccc2F)nc1C#N returned HCMV antiviral inactive, HCV inhibitor inactive, Pf growth 48h inactive, Pf growth 96h inconclusive, CHX counter inactive and Shiga inhibitor inactive.
COC(=O)c1c(-c2ccc(Cl)cc2)noc1N1CCN(c2ccc(F)cc2)CC1 was read as HCMV antiviral inactive.
For CCn1c(CNc2ccc(F)cc2)nnc1SCC(=O)Nc1ccc(OC)cc1 the results were HCMV antiviral inactive, HCV inhibitor inactive, Pf growth 48h inconclusive, Pf growth 96h inactive, CHX counter inactive and Shiga inhibitor inactive.
Screening CC(=O)c1sc(N2CCOCC2)nc1-c1ccccc1 returned HCMV antiviral inactive, HCV inhibitor inactive, Pf growth 48h inactive, Pf growth 96h inactive, CHX counter inactive and Shiga inhibitor inactive.
`Cc1ccc(C(=O)N/C(=C/c2ccc(-c3ccc([N+](=O)[O-])cc3)o2)C(=O)NCCCN(C)C)cc1` gave HCMV antiviral inconclusive and HCV inhibitor inactive.
O=C(OCC(=O)N1CCOCC1)c1ccc2c(c1)OCCO2 was read as HCMV antiviral inactive, HCV inhibitor inactive, Pf growth 48h inactive, Pf growth 96h inactive, CHX counter inactive and Shiga inhibitor inactive.
Cc1cc(C)n(-c2nc(NCCCN(C)C)c3c4c(sc3n2)CCCC4)n1 was read as HCMV antiviral -98, HCV inhibitor inconclusive, Pf growth 48h 12µM, Pf growth 96h inactive, CHX counter inactive and Shiga inhibitor inactive.
CCCCCCn1c(N2CCN(c3ccccc3)CC2)nc2c1c(=O)[nH]c(=O)n2C was read as HCMV antiviral inactive, HCV inhibitor inactive, Pf growth 48h 8.3µM, Pf growth 96h 15µM, CHX counter inactive and Shiga inhibitor inactive.
`CCc1cc2c(=O)c(-c3cscn3)coc2cc1O` gave HCMV antiviral inactive, HCV inhibitor inactive, Pf growth 48h inactive, CHX counter 31 and Shiga inhibitor 67.
Screening CC1=NN(C(C#N)c2ccc(F)cc2)C(c2ccccc2)C1 (centres undefined) returned HCMV antiviral inactive, HCV inhibitor inactive, Pf growth 48h inactive, Pf growth 96h 14.7µM, CHX counter inactive and Shiga inhibitor inactive.
Screening CCOC1=CC(=O)N(CCN)C1 returned HCMV antiviral inactive.
`C=C1CCN(C(CC(C)C)C(=O)NCc2ccc(OC)cc2)S(=O)(=O)c2ccccc21` (centres undefined) gave CHX counter inactive and Shiga inhibitor inactive.
Screening O=C(Nc1ccc(N2CCOCC2)c(Cl)c1)c1cccnc1 returned HCMV antiviral inactive, HCV inhibitor inconclusive, Pf growth 48h inactive, Pf growth 96h inactive, CHX counter 26.2 and Shiga inhibitor 52.7.
For Cn1nnnc1Sc1ncnc2scc(Br)c12 the results were HCMV antiviral -97.
Screening CCCOC(=O)C1=C(C)NC2=C(C(=O)CCC2)C1c1cc(OC)ccc1OC (centres undefined) returned HCMV antiviral inactive, HCV inhibitor inactive, Pf growth 48h inactive, Pf growth 96h inactive, CHX counter inactive and Shiga inhibitor inactive.
For COc1cccc(/C=N/Nc2ccc(Cl)nn2)c1OC the results were HCMV antiviral inactive and HCV inhibitor inactive.
Screening CCOc1ccc(/C=C2/Sc3ccc(C(=O)NCC4CCCO4)cc3N(C)C2=O)cc1OC (centres undefined) returned HCMV antiviral inactive, HCV inhibitor inconclusive, Pf growth 48h 8.28µM, Pf growth 96h 13.1µM, CHX counter inactive and Shiga inhibitor inactive.
Screening CN(C)S(=O)(=O)c1ccc(C(=O)Nc2ccccc2[N+](=O)[O-])cc1 returned HCMV antiviral -65.0, HCV inhibitor inactive, Pf growth 48h inactive, Pf growth 96h inactive, CHX counter inactive and Shiga inhibitor inactive.
Screening COCCCNc1nc2ccccc2nc1NS(=O)(=O)c1ccc(C)cc1C returned HCMV antiviral inactive, HCV inhibitor inactive, Pf growth 48h inactive, Pf growth 96h inactive, CHX counter inactive and Shiga inhibitor inactive.
`COc1cccc(F)c1C(=O)NC(=O)Nc1ccc2nc(C)oc2c1` gave HCV inhibitor inactive, Pf growth 48h 2.1µM, Pf growth 96h 2.1µM, CHX counter inactive and Shiga inhibitor inactive.
COc1ccccc1Nc1ccc(C(=O)O)cc1[N+](=O)[O-] was read as HCMV antiviral inactive, HCV inhibitor inactive, Pf growth 48h inactive, Pf growth 96h inconclusive, CHX counter inactive and Shiga inhibitor inactive.
For CC(=O)N(/N=C1\Sc2ccccc2C1=O)c1ccccc1C the results were HCMV antiviral inactive, HCV inhibitor inconclusive, Pf growth 48h inactive, Pf growth 96h inactive, CHX counter 67.7 and Shiga inhibitor 91.1.
Screening COc1ccc(S(=O)(=O)NCC(c2ccco2)N2CCOCC2)cc1C (centres undefined) returned HCMV antiviral inactive.
`COc1ccc(NS(=O)(=O)c2cccc(C(=O)NCc3ccccc3CN3CCCC3)c2)cc1` gave HCMV antiviral inactive, HCV inhibitor 11µM, Pf growth 48h 13µM and Pf growth 96h 13µM.
`Cc1cc(C)nc(N/N=C/c2cccc([N+](=O)[O-])c2)n1` gave HCMV antiviral inactive, HCV inhibitor inactive, Pf growth 48h inactive, Pf growth 96h inactive, CHX counter inactive and Shiga inhibitor inactive.
CCC(=O)NCCCc1nc2ccccc2n1Cc1ccccc1F was read as HCMV antiviral inactive, HCV inhibitor inactive, Pf growth 48h inconclusive, Pf growth 96h inactive, CHX counter inactive and Shiga inhibitor inactive.
O=C(/C=C/Nc1ccc(S(=O)(=O)Nc2cnc3ccccc3n2)cc1)c1ccccc1 was read as HCMV antiviral inactive, HCV inhibitor inactive, Pf growth 48h inactive, Pf growth 96h inconclusive, CHX counter 28 and Shiga inhibitor inactive.
For Nc1ccccc1SC/C=C/CSc1ccccc1N the results were HCMV antiviral inactive, HCV inhibitor inconclusive, Pf growth 96h inactive, CHX counter 37 and Shiga inhibitor 68.
For CC1CCCN(C(=O)C(=O)c2cn(CC(=O)N3CCCCCC3)c3ccccc23)C1 (centres undefined) the results were HCMV antiviral inactive, HCV inhibitor inactive, Pf growth 48h inconclusive, Pf growth 96h 12µM, CHX counter inactive and Shiga inhibitor inactive.
NC(=O)COc1c(-c2ccc(Br)o2)oc2ccccc2c1=O was read as HCV inhibitor inactive, Pf growth 48h inactive, Pf growth 96h inactive, CHX counter inactive and Shiga inhibitor inactive.
`Cc1ccc(CCNC(=O)C(C)n2nc(C)c3c(C)n(-c4ccc(C)cc4)nc3c2=O)cc1` (centres undefined) gave HCMV antiviral -62.
COc1ccc2[nH]c(C(=O)NCCCn3ccnc3)cc2c1 was read as HCV inhibitor inactive, Pf growth 48h inconclusive, Pf growth 96h inconclusive, CHX counter inactive and Shiga inhibitor inactive.

Screening results: PubChem BioAssay, National Center for Advancing Translational Sciences (NCATS)
